A selection: hits, their analogues and other compounds. The true share with any hit is near 8%.
HT1080 IDH1KD tx – toxicity to HT-1080 IDH1 knockdown cells (counter line); HT-1080 IDH1 knockdown viability, ATP luminescence, 48 h; Potency, µM (doses to about 46.1 µM), actives largely listed as cytotoxic; actives 2% (n = 360,000); AID 686971
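CellTiter-Glo luminescence after 48 h compound exposure at 37 degrees C of IDH1-knockdown HT-1080 cells in 5% FBS RPMI. %Activity scaled between DMSO wells and cell-free media wells, with curves fitted and assigned curve classes.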
KB-V1 MDR tox – kills drug-selected multidrug resistant KB-V1 cells; KB-V1 MDR cells viability, CellTiter-Glo, 72 h; Potency, µM (doses to about 46.1 µM), usual class: cytotoxic; actives 3.4% (n = 400,000); AID 1347076; also: nearly all actives have a fitted effect of over 60% in size
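qHTS viability screen in drug-selected KB-V1 MDR cells: 72 h compound treatment at 37 degrees C, ATP luminescence end point.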
KB-3-1 tox – kills parental KB-3-1 adenocarcinoma cells | actives 1.4% (n = 400,000) | KB-3-1 viability, CellTiter-Glo ATP luminescence, 72 h | Potency, µM (doses to about 46.1 µM), usual class: cytotoxic; also: nearly all actives have a fitted effect of over 60% in size
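Luminescent ATP read-out (CellTiter-Glo) measures survival of drug-naive KB-3-1 cells after 72 h compound exposure at 37 °C. Titration series was screened from lowest to highest concentration, with DMSO vehicle plates as background controls.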
HT1080-NT tox – kills 2HG-producing HT-1080-NT fibrosarcoma cells | HT-1080-NT fibrosarcoma viability, CellTiter-Glo ATP luminescence, 48 h | Potency, µM (highest dose often 46.1 µM), most hits filed as cytotoxic | actives 1.6% (n = 360,000) | AID 686970;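 also: NT is the 2HG producing partner of a matched IDH1 knockdown line; nearly all actives have a fitted effect of over 55% in size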
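750 cells/well, RPMI + 5% FBS; 2 h settle, compound pin-transfer, 48 h at 37 degrees C. CellTiter-Glo 10 min RT, luminescence. Normalized to DMSO and media-only wells.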
SW480 rereplic – DNA re-replication induction in SW480 cells | actives 1.8% (n = 340,000) | AID 624297 | Potency, µM (titrated, usually from 46.1 µM), hits mostly activators | SW480 DNA re-replication, Hoechst DNA content imaging, 48 h; also: nearly all actives have a fitted effect of over 55% in size
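First, 250 cells per well were seeded. Next, compound or vehicle (23 nL) was pinned in, plates sat 48 hr at 37 C. Finally Hoechst was added for 40 min before fluorescence scanning.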
MCF10A rerep – induces DNA re-replication in MCF 10a normal breast cells | MCF 10A DNA re-replication, Hoechst nuclear intensity, 48 h | Potency, µM (highest dose often 46.1 µM), usual class: activators | actives 2.9% (n = 350,000); also: nearly all actives have a fitted effect of over 50% in size
Large screens that a line does not name were inactive. Calls follow the shape of the dose curve; as a rule, active = well fitted curve in the direction sought with a large enough effect; inconclusive = small, poorly fitted or top-dose-only effect, or another doubt; inactive = no such curve, though single readings can be large; an effect the other way counts as inactive or inconclusive.

COc1cc(/C=N/NC(=S)NC(C)C)ccc1OCC(=O)Nc1c(C)cc(C)cc1C	SW480 rereplic inconclusive, MCF10A rerep inconclusive
COc1ccc(NC(=O)C(NC(=O)Cc2cccs2)c2ccccc2)cc1 (stereo unspecified)	KB-V1 MDR tox 12µM
CCOc1ccccc1NC(=O)c1cccc2ccccc12	KB-3-1 tox inconclusive, SW480 rereplic inconclusive, MCF10A rerep inconclusive
Cc1c(Cl)cn2c(=O)cc(CN3CCN(c4ccccc4)CC3)nc2c1Cl	HT1080 IDH1KD tx inconclusive, KB-V1 MDR tox inconclusive
Cc1ccc(S(=O)(=O)NC(C)C(c2cccs2)N2CCN(C)CC2)cc1 (stereo unspecified)	none
Cc1cccn2c(=O)c3cc(C(=O)NC4CCCCCC4)sc3nc12	MCF10A rerep inconclusive
COc1cc(C)c(S(=O)(=O)NCc2cccnc2)cc1C	none
COc1cc(CN2CCC(C(=O)NC(c3ccc(F)cc3)c3ccc4ccccc4n3)CC2)cc(OC)c1 (stereo unspecified)	HT1080 IDH1KD tx 3.3µM, KB-V1 MDR tox inconclusive, KB-3-1 tox 5.2µM, HT1080-NT tox 2.3µM (no result: SW480 rereplic, MCF10A rerep)
Cc1c(Nc2ncnc3c2cnn3-c2ccccc2)c(=O)n(-c2ccccc2)n1C	KB-V1 MDR tox inconclusive
CCOC(=O)c1c(C)[nH]c(C(=O)N/N=C\c2ccccc2Cl)c1C	HT1080 IDH1KD tx 15µM, KB-V1 MDR tox inconclusive, KB-3-1 tox inconclusive, HT1080-NT tox inconclusive, MCF10A rerep inconclusive (no result: SW480 rereplic)
N#C/C(=C(/O)CCl)c1nc2ccccc2[nH]1	HT1080 IDH1KD tx inconclusive, KB-V1 MDR tox 23µM, KB-3-1 tox inconclusive, HT1080-NT tox inconclusive, SW480 rereplic inconclusive, MCF10A rerep inconclusive
COC(=O)c1[nH]c2ccc(Cl)cc2c1NC(=O)c1ccccc1[N+](=O)[O-]	none
O=C(c1ccco1)c1nnn(Cc2ccccc2)c1-c1ccccc1	HT1080 IDH1KD tx inconclusive, KB-V1 MDR tox 23.1µM, MCF10A rerep inconclusive
O=C(Nc1nc(-c2ccccn2)cs1)c1ccco1	HT1080-NT tox inconclusive, SW480 rereplic 4.1µM, MCF10A rerep inconclusive
COc1ccc(CN(Cc2cccn2C)S(=O)(=O)c2ccc(C)cc2)cc1	KB-V1 MDR tox inconclusive, MCF10A rerep inconclusive
Cc1nc(N2CCN(Cc3ccccc3)CC2)nc2c1C(=O)CCC2	KB-V1 MDR tox 18µM, KB-3-1 tox inconclusive, MCF10A rerep inconclusive
COC(=O)c1ccccc1NC(=S)N(Cc1ccc2c(c1)OCO2)Cc1cc2cc(OC)ccc2[nH]c1=O	KB-V1 MDR tox 18.4µM, MCF10A rerep inconclusive (no result: SW480 rereplic)
O=C(Nc1cc(-c2ccccc2)[nH]n1)c1ccc(Cl)cc1	KB-V1 MDR tox inconclusive, KB-3-1 tox inconclusive, MCF10A rerep inconclusive
